# From PubChem BioAssay (NCI)
# About 83,000 compounds went through this panel and 20% of them were active in at least one assay; those are over-represented in the sample as a whole.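 Percent growth is the endpoint: 0 to 100 indicates growth inhibition (40 means 60% inhibition), 0 means no net growth, and negative values indicate cell death.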 Values without a mark were called inactive. Active and inactive are the calls of the source. The calls were made as follows: active = growth percent below 10; inactive = the rest.
# System: HL-60(TB) leukemia
# Experiment: NCI-60 one-dose screen, 48 h (100 = growth as untreated, 0 = no growth, -100 = all killed)
# Details: 10 µM unless noted
row,SMILES,growth
1,COc1cc(/C=C/C(=O)c2ccc(Oc3ncnc4ccccc34)cc2)cc(OC)c1OC,54.3%
2,Cc1cnc(N)s1,97.7%
3,CC([C@H]1CCC2C3CCC4C(=O)C(NC=O)=CC[C@]4(C)C3CC[C@@]21C)N(C)C (stereo not given in full),1.54% (active)
4,CC(C)(C)c1ccc(S(=O)(=O)Oc2ccc(NC(=O)C3CCCCC3)cc2)cc1,59.3%
5,COc1ccc2[nH]cc(/C=C3/C(=O)Nc4ccc(Cl)cc43)c2c1,53.4%
6,COc1cccc2c1C(=O)c1c(O)c3c(c(O)c1C2=O)CC(O)(/C(C)=N/NC(=O)CCCCC(=O)N/N=C(\C)C1(O)Cc2c(O)c4c(c(O)c2C(OC2CC(N)C(O)C(C)O2)C1)C(=O)c1c(OC)cccc1C4=O)CC3OC1CC(N)C(O)C(C)O1 (stereo not given),-9.19% [5 µM] (active)
7,O=C(O)CCCCCCCCCCN1C(=O)/C(=C2/C(=O)N(CC(=O)O)c3ccc(Br)cc32)SC1=S,9.25% (active)
8,O=C(O)c1ccc(P(=O)(O)O)c([N+](=O)[O-])c1,100%
9,O=C(Nc1ccncc1)C(=O)c1cn(S(=O)(=O)c2cccc(Cl)c2)c2ccccc12,41.8%
10,N#Cc1ccc(N2Cc3cc(Cl)ccc3OC3=C2C(=O)N(Cc2ccc(F)cc2)C3=O)cc1,-57.9% (active)
11,Nc1nc2c(c3cnccc13)C(c1ccc(Cl)c(Cl)c1)Cc1cnccc1-2 (stereo not given),-16.5% (active)
12,COc1cccc(-c2ccc3c(c2)NC(=O)/C3=C\c2ccc[nH]2)c1,-1.26% (active)
13,Oc1ccc(-c2nc3ccc4[nH]ncc4c3c3c2CCCC3)c(F)c1,0.236% (active)
14,CCOC(=O)CN1/C(=N/c2sc3c(c2C(=O)OCC)CCN(C(=O)OCC)C3)SC(=O)/C1=C\C(=O)OC,79.9%
15,C#CCn1cnc2cnc(Nc3cccc(NC(=O)CCl)c3)nc21,-7.95% [6.25 µM] (active)
16,O=C(CNC(=O)OCc1ccccc1)NCC(=O)Oc1ccc([N+](=O)[O-])cc1,141%
17,CN(C)CCCNc1nc(-c2cccc(C(Cl)(Cl)Cl)c2)nc(C(Cl)(Cl)Cl)n1,105%
18,C=C1C(=O)O[C@H]2[C@H]1CC/C(COC(=O)/C=C\C(=O)NCc1ccc(Cn3c(=O)sn(-c4ccc(C#N)cc4)c3=O)cc1)=C\CC[C@@]1(C)O[C@@H]21,-40.3% (active)
19,Nc1ccc(N=Nc2ccccc2)cc1[N+](=O)[O-],97.1%
20,O=C(/C=C/c1cccc(Nc2ccnc3cc(Cl)ccc23)c1)c1ccc(Cl)cc1,47.6%

row,SMILES,growth
1,CCC(=O)c1ccc(O)c(OC)c1,102%
2,CC[C@H](Nc1cc(C)nc(N)n1)c1nc2cccc(NCc3ccc(C(=O)NO)cc3)c2c(=O)n1-c1ccccc1,2.35% (active)
3,Cc1cc(NC(=O)c2cccc(C(F)(F)F)c2)ccc1-n1ccc2c(NC(=O)c3ccccc3)nccc21,106%
4,COC(=O)c1c(C(=O)OC)c2ccc3c4ncccc4ccc3n2c1C(=O)c1ccc(C)cc1,91.8%
5,CCOC(=O)c1ccc(Nc2ncnc3ccc(NC(=O)c4ccccc4)cc23)cc1,69.9%
6,CCC1CCc2nc3sc(C(=O)Nc4cccc(C)c4)c(N)c3cc2C1 (stereo not given),55.7%
7,CCOC(=O)c1cc2c(n1Cc1cc(OC)cc(OC)c1Br)-c1nc(NC(C)=O)sc1CCC2,43.1%
8,C=CCN1C(=O)/C(=C\c2ccc3c(c2)CCC3)SC1=S,79%
9,CC(C)c1nc2ccccc2n1CC(=O)N/N=C/c1cccc(O)c1,86.5%
10,Cn1cc(-c2csc(-c3cn(C(=O)OC(C)(C)C)c4ccccc34)n2)c2cccnc21,65.8%
11,Cc1ccc([P+](Cc2ccc([N+](=O)[O-])cc2)(c2ccc(C)cc2)c2ccc(C)cc2)cc1,-43.8% (active)
12,O=C1c2ccccc2CCC1(Br)Br,-31.3% (active)
13,CC1CCc2c(C(=O)Nc3ncc(Cc4cccc([N+](=O)[O-])c4)s3)csc2C1 (stereo not given),-26.3% (active)
14,CN(C)c1ccc(/C=N/NC(=O)c2ccccc2Nc2cccc(C(F)(F)F)c2)cc1,92.1%
15,CCCCN1CCCCn2c1nc1c2c(=O)n(C)c(=O)n1C,108%
16,O=C(/C=C/c1ccc2c(c1)OCO2)c1c(O)c2ccccc2oc1=O,77.8%
17,CN1CCN(CCOc2ccc(-c3cnc4c(-c5cccc(F)c5F)cnn4c3)cc2)CC1,-49.9% (active)
18,COc1ccc(C(=O)/C=C/C23c4ccccc4C(c4ccccc42)C2C(=O)NC(=O)C23)cc1 (stereo not given),92%
19,O=c1cc(N/N=C/c2ccc(F)cc2)c2cc(Cl)ccc2[nH]1,-9.23% (active)
20,O=C(NNC(=O)N1c2ccccc2C=Cc2ccccc21)c1ccc2ccccc2c1,90%
